Assay outcomes deposited in PubChem BioAssay by National Center for Advancing Translational Sciences (NCATS).
KB-V1 cytotox: kills drug-selected multidrug resistant KB-V1 cells; KB-V1 MDR cells viability, CellTiter-Glo, 72 h; Potency, µM (doses to about 46.1 µM), most hits filed as cytotoxic; 3.4% of 400,000 active; AID 1347076; note: nearly all actives have a fitted effect of over 60% in size
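KB-V1 cells (P-gp-expressing MDR subline of KB-3-1) in phenol-red-free DMEM with 10% FBS were exposed to library compounds over a concentration series for 72 h at 37 degrees C. Viability read by CellTiter-Glo luminescence; concentration-effect curves fitted after normalization.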
RGS4 inhibitor: human RGS4 inhibition; P49798; Transcreener GDP fluorescence polarization, RGS4-accelerated GTP hydrolysis; Potency, µM (series often up to 114 µM), usual class: inhibitors; 0.039% of 390,000 active; note: nearly all actives have a fitted effect of over 75% in size
Target sequence (P49798 whole entry, looked up): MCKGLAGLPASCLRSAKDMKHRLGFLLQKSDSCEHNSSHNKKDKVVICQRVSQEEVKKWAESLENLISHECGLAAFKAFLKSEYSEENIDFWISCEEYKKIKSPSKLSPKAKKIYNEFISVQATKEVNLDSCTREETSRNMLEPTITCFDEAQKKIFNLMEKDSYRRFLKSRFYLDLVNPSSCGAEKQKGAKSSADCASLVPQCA
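MLSMR compounds (23 nl, pin-transferred) preincubated 10 min at room temperature with a 500nM (2x) first reagent, then RGS4 at 900nM (2x) plus Transcreener GDP mix added; fluorescence polarization (620/688 nm) read before and after 90 min at 30 °C.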
MCF10A rereplic: DNA re-replication induction in MCF 10a cells; 2.9% of 350,000 active; MCF 10A DNA re-replication, Hoechst nuclear intensity, 48 h; Potency, µM (titrated, usually from 46.1 µM), most hits filed as activators; AID 624296; note: nearly all actives have a fitted effect of over 50% in size
SW480 rereplic: inducers of DNA re-replication in SW480 colon cancer cells. 1.8% of 340,000 active. SW480 DNA re-replication, Hoechst DNA content imaging, 48 h. Potency, µM (doses to about 46.1 µM), actives largely listed as activators; note: nearly all actives have a fitted effect of over 55% in size
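Cells (250 per well) received 23 nL compound or DMSO by pin tool and were kept 48 hr at 37 C, 5% CO2. Nuclei were then stained with Hoechst for 40 min and scanned for DNA content.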
KB-3-1 cytotox: KB-3-1 parental cell cytotoxicity; 1.4% of 400,000 active; AID 1347075; Potency, µM (doses to about 46.1 µM), usual class: cytotoxic; KB-3-1 viability, CellTiter-Glo ATP luminescence, 72 h; note: nearly all actives have a fitted effect of over 60% in size
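Cytotoxicity in the drug-sensitive parental line KB-3-1 was scored as loss of CellTiter-Glo luminescence following 72 h incubation with compound. Values come from curve fitting of normalized concentration-response data.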
PTAP TSG101 blk: blocks PTAP/TSG101 interaction to inhibit HIV-1 budding; 340,000 tested, under 10 active; Q99816; Fluorescence polarization, FITC-PTAP peptide / Tsg101 binding; Potency, µM (series often up to 115 µM), hits mostly inhibitors; active = well fitted inhibition curve with a large enough effect in the main read-out, with a control signal flat, not every such curve was filed as active; inconclusive = small, poorly fitted or top-dose-only effect, or effect the other way, or a change in a side signal; inactive = no such curve, though single readings can be large or run the other way
Target sequence (Q99816 whole entry, looked up): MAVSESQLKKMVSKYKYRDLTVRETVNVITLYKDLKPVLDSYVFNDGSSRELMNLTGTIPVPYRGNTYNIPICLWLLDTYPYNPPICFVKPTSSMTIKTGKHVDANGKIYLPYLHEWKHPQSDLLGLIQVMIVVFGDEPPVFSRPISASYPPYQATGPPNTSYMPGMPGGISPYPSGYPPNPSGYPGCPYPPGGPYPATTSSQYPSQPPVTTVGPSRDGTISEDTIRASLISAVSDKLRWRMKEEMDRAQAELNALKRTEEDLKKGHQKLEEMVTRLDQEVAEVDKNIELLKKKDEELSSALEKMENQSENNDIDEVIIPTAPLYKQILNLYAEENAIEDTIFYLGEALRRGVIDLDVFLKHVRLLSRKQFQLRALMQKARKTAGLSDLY
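Compounds were pin-transferred onto Tsg101 binding domain (10 uM final) in HEPES pH 7.5 buffer, then FITC-PTAP peptide was added at 50 nM final. After 20 min at RT, polarization reported peptide displacement across a qHTS concentration series.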
Of the large screens only hits and unclear results are named; the others gave an inactive call; ! = a repeat was not active. Most compounds without a hit are left out; they make up all but 6.6% or so of the library. Unless noted, calls come from the whole dose curve; as a rule, active = well fitted curve in the direction sought with a large enough effect; inconclusive = small, poorly fitted or top-dose-only effect, or another doubt; inactive = no such curve, though single readings can be large; an effect the other way counts as inactive or inconclusive.

Nc1cc(=O)[nH]c(SCCSc2ccccc2)n1	KB-V1 cytotox 7.3µM, KB-3-1 cytotox inconclusive
COc1c([N+](=O)[O-])ccc(N)c1N	none (no result: RGS4 inhibitor, MCF10A rereplic, SW480 rereplic, PTAP TSG101 blk)
CCc1ccc(OCC(O)CN2CCC(CN3C(=O)c4cccc5cccc(c45)C3=O)CC2)cc1 (centres undefined)	KB-V1 cytotox inconclusive, KB-3-1 cytotox 23µM
Nc1cc(N)[nH]c(=S)n1	none (no result: RGS4 inhibitor, MCF10A rereplic, SW480 rereplic, PTAP TSG101 blk)
COc1ccc(NS(=O)(=O)c2ccc(O)c(NC(=O)c3ccc(S(=O)(=O)N4CCCCCC4)cc3)c2)cc1	MCF10A rereplic inconclusive
CCOC(=O)c1sc(NC(=O)CSc2nc3c(cc2C#N)CCCCC3)c(C#N)c1C	MCF10A rereplic inconclusive, SW480 rereplic inconclusive
COCCCn1c(N)c(-c2nc3ccccc3n2C)c2nc3ccccc3nc21	MCF10A rereplic 23.1µM, SW480 rereplic inconclusive
COc1ccc(C(=O)NCC(c2ccco2)N2CCc3ccccc32)cc1 (centres undefined)	KB-V1 cytotox 7.3µM, MCF10A rereplic 5.8µM, SW480 rereplic inconclusive, KB-3-1 cytotox 5.8µM
O=C(CN1CCN(c2cccc(C(F)(F)F)c2)CC1)N(C1CCCC1)C1CCS(=O)(=O)C1 (centres undefined)	KB-V1 cytotox 21µM
O=C(Oc1ccc(Cl)c2cccnc12)C12CC3CC(CC(C3)C1)C2	MCF10A rereplic 18µM
CC(C)(C)OC(=O)N1O[C@H]2C[C@@H]1[C@@H]1[C@@H]2N=NN1C12CC3CC(CC(C3)C1)C2	SW480 rereplic 21µM
O=C(NC1=NCCS1)c1cccc(S(=O)(=O)N2CCc3ccccc32)c1	KB-V1 cytotox inconclusive, SW480 rereplic inconclusive
Oc1ccccc1CN(Cc1ccco1)CC(O)COCc1ccc(Cl)cc1 (centres undefined)	KB-V1 cytotox inconclusive, MCF10A rereplic inconclusive
O=C(CN1C(=O)COc2ccc(S(=O)(=O)N3CCCC3)cc21)N1CCN(c2cccc(C(F)(F)F)c2)CC1	KB-V1 cytotox inconclusive (no result: MCF10A rereplic, SW480 rereplic, PTAP TSG101 blk)
CCc1ccc(NC(=O)Cn2c(SCc3ccc(C)cc3)nc3ccncc32)cc1	none (no result: MCF10A rereplic, SW480 rereplic, PTAP TSG101 blk)
CCOC(=O)Nc1cccc(OCC(=O)Nc2ccccc2OC)c1	KB-V1 cytotox 21µM
O=C(c1ccc2c3n(nc2c1)-c1ccccc1CO3)N1CCCCC1	KB-V1 cytotox 10µM, KB-3-1 cytotox 9.2µM (no result: PTAP TSG101 blk)
COc1ccccc1C(=O)Nc1ccc(Oc2nnc(-c3ccc(C)cc3)c3ccccc23)cc1	none
CCn1c(O)c(C=Nc2ccccc2)n(-c2ccccc2)c1=S	KB-V1 cytotox inconclusive, KB-3-1 cytotox 5.8µM
O=Cc1ccnc2ccccc12	none (no result: RGS4 inhibitor, MCF10A rereplic, SW480 rereplic, PTAP TSG101 blk)
O=C(N/N=C/c1ccccc1Cl)c1ccncc1	MCF10A rereplic inconclusive
COC(=O)c1ccc(CC(=O)c2nc3ccccc3s2)cc1	none
Nc1ccc(O)cc1C(=O)OCC(=O)c1ccc(C2CCCCC2)cc1	MCF10A rereplic 23µM, SW480 rereplic 9.2µM
Clc1ccccc1-c1nnc2sc(-c3ccncc3)nn12	RGS4 inhibitor inconclusive
Cc1ccc(NC(=O)CSc2nccn2C2CCCC2)cc1	none (no result: KB-V1 cytotox, MCF10A rereplic, SW480 rereplic, KB-3-1 cytotox, PTAP TSG101 blk)
CC(CCc1ccccc1)NC(=O)C(=O)c1c[nH]c2ccccc12 (centres undefined)	MCF10A rereplic 10µM
COc1ccc(N2CCN(C(=O)c3csc4ccccc34)CC2)cc1	KB-V1 cytotox 21µM
COC(=O)C1(Cc2ccc3c(c2)CCC3)Cc2ccc3c(c2C1=O)CCC3 (centres undefined)	KB-V1 cytotox 4.6µM, MCF10A rereplic 9.2µM, SW480 rereplic inconclusive, KB-3-1 cytotox 5.8µM
Cc1ccc(S(=O)(=O)N2CCCCC2CCNC(=O)C(=O)NCc2ccccc2)cc1 (centres undefined)	KB-V1 cytotox 4.1µM, MCF10A rereplic inconclusive, SW480 rereplic 6.5µM, KB-3-1 cytotox 3.7µM
COc1ccc(NC(=O)Cn2nnc(-c3ccc(CN4CCOCC4)cc3)n2)c(OC)c1	KB-V1 cytotox 20.6µM
COc1ccc(NS(=O)(=O)c2cccc(NC(=O)c3ccc(S(=O)(=O)N4CCCCCC4)cc3)c2)cc1	KB-V1 cytotox inconclusive, MCF10A rereplic inconclusive, KB-3-1 cytotox 21µM
CCc1cccc2c(C(=O)CN3C(=O)NC4(CCc5ccccc54)C3=O)c[nH]c12 (centres undefined)	KB-V1 cytotox inconclusive, MCF10A rereplic 15µM, SW480 rereplic inconclusive, KB-3-1 cytotox inconclusive
CN(C)c1nc(=NCc2ccco2)ss1	RGS4 inhibitor inconclusive, MCF10A rereplic 21µM
COc1cccc(NC(=O)CN(C)C(=O)Cc2cccc3ccccc23)c1	none
O=C(CSCc1cccc(Cl)c1)Nc1ccccc1-c1ccccc1	MCF10A rereplic inconclusive, KB-3-1 cytotox inconclusive
CCN(CC(=O)Nc1ccc2c(c1)OCCO2)C(=O)C1CC(=O)N(c2ccc(OC)cc2OC)C1 (centres undefined)	KB-V1 cytotox inconclusive
COC(=O)[C@H](CC(C)C)N(Cc1ccccc1)S(=O)(=O)N(Cc1ccc(OC)cc1)[C@@H](CC(C)C)C(=O)OC	KB-V1 cytotox 18µM!, KB-3-1 cytotox inconclusive
Cc1ccccc1CSCC(=O)Nc1c(C)n(C)n(-c2ccccc2)c1=O	KB-V1 cytotox 18µM
NC(=S)c1ccc[n+]([C@@H]2O[C@@H](COP(=O)([O-])OP(=O)(O)OC[C@H]3O[C@@H](n4cnc5c(N)ncnc54)[C@H](OP(=O)(O)O)[C@@H]3O)C(O)C2O)c1 (some centres undefined)	RGS4 inhibitor 27µM (no result: KB-V1 cytotox, MCF10A rereplic, SW480 rereplic, KB-3-1 cytotox, PTAP TSG101 blk)
Cc1ccc(-c2c(C3C4C=CCCC4(C)C(=O)N3Cc3ccccc3)ccc3ccccc23)cc1 (centres undefined)	none (no result: KB-V1 cytotox, MCF10A rereplic, SW480 rereplic, KB-3-1 cytotox, PTAP TSG101 blk)
Cc1ccc(OCCCCn2ccnc2C)c(C)c1	KB-V1 cytotox inconclusive, MCF10A rereplic 15µM
Cc1cc(C)c(NC(=O)c2cc(CN3CCOCC3)on2)c(C)c1	none (no result: MCF10A rereplic, SW480 rereplic, PTAP TSG101 blk)
CCCN1CCN(c2nnc(-n3cccc3C(=O)Nc3ccccc3C(F)(F)F)s2)CC1	none (no result: MCF10A rereplic, SW480 rereplic, PTAP TSG101 blk)
O=C(Cc1cccs1)NCCS(=O)(=O)N1CCN(c2ccccc2)CC1	none (no result: RGS4 inhibitor, MCF10A rereplic, SW480 rereplic, PTAP TSG101 blk)
O=C(Nc1nc(-c2ccc(Cl)cc2Cl)cs1)c1ccc(OCC2CCCO2)cc1 (centres undefined)	KB-V1 cytotox 9.2µM
O=S1(=O)CCN2C(=N1)Sc1c2ccc2c1CCCC2	KB-V1 cytotox 4.61µM
CCC(Sc1nc2ccncc2[nH]1)C(=O)Nc1cc(C)ccc1C (centres undefined)	none (no result: MCF10A rereplic, SW480 rereplic, PTAP TSG101 blk)
O=c1c2ccccc2ncn1Cc1ccc(Cl)cc1	none
